# In PMC8384837, “Expanding the binding specificity for RNA recognition by a PUF domain”:
# Positions count from the first letter of the chain named.
# Columns and labels:
# Assay in all cases: yeast three-hybrid, YBZ-1, SC-Leu-His + 0.5 mM 3-AT, 4 days
# Settings in all cases: tags: N-Gal4 AD-HA kept; label: inside an RPR1-promoter hybrid RNA with tandem MS2 sites; ssRNA
# [1] = biological target: PUM1 PUF domain R2-PFQ (Homo sapiens, UniProt Q14671 828-1176, N899P;Y900F)
# Procedure, shortened: (§1)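 Repeat regions from input (SC-Leu) and selection (SC-Leu-His + 0.5 mM 3-AT) plates were PCR-amplified and Illumina-sequenced after four days of growth. The cells were strain YBZ-1 with a LexA–MS2 coat fusion and a HIS3 reporter, co-expressing Pumilio-1 PUF domain libraries and matching RNA elements from a centromeric plasmid. The interaction score is the log change in variant frequency from input to selection, taken in log2 with a pseudocount of 1 for absent variants.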
# [2] = biological target: PUM1 PUF domain R4-FNM (Homo sapiens, UniProt Q14671 828-1176, N971F;H972N;Q975M)
# Procedure, shortened: as §1
# [3] = biological target: PUM1 PUF domain R3-TRC (Homo sapiens, UniProt Q14671 828-1176, C935T;Q939C)
# Procedure, shortened: as §1
# [4] = biological target: T1, PUM1 PUF domain R6-VFK (Homo sapiens, UniProt Q14671 828-1176, N1043V;Y1044F;Q1047K)
# T1 sequence: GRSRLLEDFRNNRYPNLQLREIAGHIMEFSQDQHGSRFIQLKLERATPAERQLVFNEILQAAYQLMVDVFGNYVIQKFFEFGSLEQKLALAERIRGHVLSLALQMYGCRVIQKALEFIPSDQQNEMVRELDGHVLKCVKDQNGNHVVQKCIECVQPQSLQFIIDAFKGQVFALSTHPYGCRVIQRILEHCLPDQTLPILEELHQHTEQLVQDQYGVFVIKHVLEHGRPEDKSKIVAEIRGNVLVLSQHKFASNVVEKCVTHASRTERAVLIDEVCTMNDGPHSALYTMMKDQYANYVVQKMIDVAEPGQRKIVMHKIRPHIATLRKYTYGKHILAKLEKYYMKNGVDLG
# Procedure, shortened: as §1
# [5] = biological target: PUM1 PUF domain R3-RPD (Homo sapiens, UniProt Q14671 828-1176, C935R;R936P;Q939D)
# Procedure, shortened: as §1
# [6] = biological target: PUM1 PUF domain R7-ISS (Homo sapiens, UniProt Q14671 828-1176, S1079I;N1080S;E1083S)
# Procedure, shortened: as §1
# [7] = biological target: PUM1 PUF domain R5-LHD (Homo sapiens, UniProt Q14671 828-1176, C1007L;R1008H;Q1011D)
# Procedure, shortened: as §1
# [8] = biological target: T2, PUM1 PUF domain R6-SFK (Homo sapiens, UniProt Q14671 828-1176, N1043S;Y1044F;Q1047K)
# T2 sequence: T1 sequence with V216S
# Procedure, shortened: as §1
# [9] = biological target: PUM1 PUF domain R3-LYI (Homo sapiens, UniProt Q14671 828-1176, C935L;R936Y;Q939I)
# Procedure, shortened: as §1
# [10] = biological target: PUM1 PUF domain R4-RMQ (Homo sapiens, UniProt Q14671 828-1176, N971R;H972M)
# Procedure, shortened: as §1
sequence,measurement,setting,value
GGCUAGAACUAGUGGAUCCCCCGGCGCCCGGCGGCUCGAGCCCGGGUAAGUGUAAAAAGUCUGCAUGCCGCCGGGCGCCAUGCCUGCAGGUCGACUCUAGAAAACAUG,binding signal,[1],4.24 log2 enrichment (interaction score)
GGCUAGAACUAGUGGAUCCCCCGGCGCCCGGCGGCUCGAGCCCGGGUAAGUGUACAUAGUCUGCAUGCCGCCGGGCGCCAUGCCUGCAGGUCGACUCUAGAAAACAUG,binding signal,[2],2.87 log2 enrichment (interaction score)
GGCUAGAACUAGUGGAUCCCCCGGCGCCCGGCGGCUCGAGCCCGGGUAAGUGUAAGUAGUCUGCAUGCCGCCGGGCGCCAUGCCUGCAGGUCGACUCUAGAAAACAUG,binding signal,[3],2.14 log2 enrichment (interaction score)
GGCUAGAACUAGUGGAUCCCCCGGCGCCCGGCGGCUCGAGCCCGGGUAAGUGAAAAUAGUCUGCAUGCCGCCGGGCGCCAUGCCUGCAGGUCGACUCUAGAAAACAUG,binding signal,[4],8.43 log2 enrichment (interaction score)
GGCUAGAACUAGUGGAUCCCCCGGCGCCCGGCGGCUCGAGCCCGGGUAAGUGCAAAUAGUCUGCAUGCCGCCGGGCGCCAUGCCUGCAGGUCGACUCUAGAAAACAUG,binding signal,[4],1.94 log2 enrichment (interaction score)
GGCUAGAACUAGUGGAUCCCCCGGCGCCCGGCGGCUCGAGCCCGGGUAAGUGUAUAUAGUCUGCAUGCCGCCGGGCGCCAUGCCUGCAGGUCGACUCUAGAAAACAUG,binding signal,[2],3.46 log2 enrichment (interaction score)
GGCUAGAACUAGUGGAUCCCCCGGCGCCCGGCGGCUCGAGCCCGGGUAAGUGUAAUUAGUCUGCAUGCCGCCGGGCGCCAUGCCUGCAGGUCGACUCUAGAAAACAUG,binding signal,[5],3.79 log2 enrichment (interaction score)
GGCUAGAACUAGUGGAUCCCCCGGCGCCCGGCGGCUCGAGCCCGGGUAAGUUUAAAUAGUCUGCAUGCCGCCGGGCGCCAUGCCUGCAGGUCGACUCUAGAAAACAUG,binding signal,[6],3.84 log2 enrichment (interaction score)
GGCUAGAACUAGUGGAUCCCCCGGCGCCCGGCGGCUCGAGCCCGGGUAAGUGUGAAUAGUCUGCAUGCCGCCGGGCGCCAUGCCUGCAGGUCGACUCUAGAAAACAUG,binding signal,[7],2.82 log2 enrichment (interaction score)
GGCUAGAACUAGUGGAUCCCCCGGCGCCCGGCGGCUCGAGCCCGGGUAAGUGUAAAUAGUCUGCAUGCCGCCGGGCGCCAUGCCUGCAGGUCGACUCUAGAAAACAUG,binding signal,[4],3.04 log2 enrichment (interaction score)
same,binding signal,[3],3.26 log2 enrichment (interaction score)
same,binding signal,[7],3.18 log2 enrichment (interaction score)
same,binding signal,[8],6.49 log2 enrichment (interaction score)
same,binding signal,[9],4.35 log2 enrichment (interaction score)
same,binding signal,[10],3.34 log2 enrichment (interaction score)
